Rows were chosen to be rich in hits. Some 8.1% of all compounds tested hit in one or more screens of this group.
ELG1 DNA repair: ELG1-dependent DNA repair inhibition; HEK293T ELG1-luciferase reporter, luminescence, 16 h; DNA damage induced by 5-fluorouridine; Potency, µM (series often up to 46.1 µM), most hits filed as inhibitors; 330,000 tested, 2.3% active; also: nearly all actives have a fitted effect of over 55% in size
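Reporter activity after DNA damage by 5-fluorouridine is monitored. Compound-treated cells incubate 16 hr at 37 °C, then ONE-Glo is added for 30 min before luminescence reading.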
SW480 rereplic: DNA re-replication induction in SW480 cells; SW480 DNA re-replication, Hoechst DNA content imaging, 48 h; 340,000 tested, 1.8% active; Potency, µM (series often up to 46.1 µM), actives largely listed as activators; AID 624297; also: nearly all actives have a fitted effect of over 55% in size
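Hoechst fluorescence of nuclei (405 nm excitation, 500-530 nm emission) measured by plate-scanning imager after 48 hr compound exposure at 37 C; re-replication scored as increased number of nuclei with elevated intensity.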
KB-V1 MDR tox: kills drug-selected multidrug resistant KB-V1 cells. KB-V1 MDR cells viability, CellTiter-Glo, 72 h. Potency, µM (highest dose often 46.1 µM), most hits filed as cytotoxic. 400,000 tested, 3.4% active; also: nearly all actives have a fitted effect of over 60% in size
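Following 72 h at 37 degrees C with compound, KB-V1 cell viability was read by CellTiter-Glo luminescence, medium being phenol-red-free DMEM plus 10% FBS; concentration-response parameters came from normalized, curve-fitted qHTS data.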
KB-3-1 cytotox: kills parental KB-3-1 adenocarcinoma cells; 400,000 tested, 1.4% active; KB-3-1 viability, CellTiter-Glo ATP luminescence, 72 h; Potency, µM (titrated, usually from 46.1 µM), usual class: cytotoxic; also: nearly all actives have a fitted effect of over 60% in size
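Cytotoxicity in the drug-sensitive parental line KB-3-1 was scored as loss of CellTiter-Glo luminescence following 72 h incubation with compound. Values come from curve fitting of normalized concentration-response data.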
MCF10A rerep: DNA re-replication induction in MCF 10a cells. MCF 10A DNA re-replication, Hoechst nuclear intensity, 48 h. Potency, µM (titrated, usually from 46.1 µM), most hits filed as activators. 350,000 tested, 2.9% active. AID 624296; also: nearly all actives have a fitted effect of over 50% in size
Hits are given with their value; i = inactive; ? = inconclusive; nt = no result given; [ ] = another dose, or the depositor's remark. Calls follow the shape of the dose curve; as a rule, active = well fitted curve in the direction sought with a large enough effect; inconclusive = small, poorly fitted or top-dose-only effect, or another doubt; inactive = no such curve, though single readings can be large; an effect the other way counts as inactive or inconclusive.

SMILES	ELG1 DNA repair	SW480 rereplic	KB-V1 MDR tox	KB-3-1 cytotox	MCF10A rerep
C=CCN(CC(=O)NC1CCCC1)C(=O)C(=O)Nc1ccc2c(c1)OCCO2	i	i	i	i	i
CN1CCCC1CCNc1ccc2oc3ccccc3c(=O)c2c1 (stereo not drawn)	?	i[9.22 µM]	i	i	i
CN=C1S/C(=C\c2cccn2-c2cccc(Br)c2)C(=O)N1C	nt	i	?	?	i
COc1ccc(NC(=O)CSc2oc(-c3cccs3)nc2S(=O)(=O)c2ccc(Br)cc2)c(OC)c1	nt	nt	i	i	nt
CCCCNCc1cc(Cl)c(OCCC)c(OCC)c1	i	?	16µM	i	i
Cn1cc(CC(=O)NCCN2CCOCC2)c2ccccc21	i	23µM	i	i	i
Cc1cccnc1NC(=S)Nc1ncccc1C	?	i	i	?	i
Cc1ccc(C)c(OCCOCCn2c(-c3ccc(Br)cc3)nc3ccccc3c2=O)c1C	nt	nt	i	i	nt
COC(=O)Cn1nc(-c2ccc(C)c(S(=O)(=O)N(C)C)c2)c2ccccc2c1=O	i	i	18µM	i	i
CCOc1ccc(-c2nnc3sc(COc4ccc(Cl)cc4)nn23)cc1	i	i	i	i	i
CCOC(=O)N1CCN(CC(=O)Nc2c(C(=O)OC)[nH]c3ccccc23)CC1	?	i	?	i	5.8µM
O=C1C(=O)c2cccnc2-c2ncccc21	nt	nt	18µM	3.7µM	nt
CCn1c2ccccc2c(=O)c2ccccc21	i	23.1µM	i	i	23.1µM
CCN(CC)C(=O)c1sc(NC(=O)c2ccc(Br)o2)c(C(=O)OC)c1C	i	i	9.2µM	i	?
CC[C@H](C)C(=O)O[C@H]1CCC=C2C=C[C@H](C)[C@H](CC[C@@H]3C[C@@H](O)CC(=O)O3)[C@H]21	i	?	?	?	i
O=C(CSc1nc2ncccc2o1)Nc1ccc(Cl)cc1F	nt	nt	i	i	nt
Cc1n[nH]c2c([N+](=O)[O-])c(=O)[nH]c(=O)n12	nt	i	i	i	i
O=C1OCCN1C(=O)[C@H]1[C@H](c2ccc([N+](=O)[O-])cc2)C(c2ccccc2)=NN1c1ccc(Br)cc1	i	i	i	i	i
COc1cc(/C=C/C(=O)c2ccc(NS(=O)(=O)c3ccc(C)cc3)cc2)cc(OC)c1O	10µM	?	i	?	18µM
Cc1cc(C)cc(NC(=O)C2CCC(CNC(=O)[C@@H]3Cc4ccccc4CN3)CC2)c1 (stereo partly drawn)	i	18µM	i	i	?
CCn1c(CN2CCCCC2)nc2cc(NC(=O)c3ccccc3[N+](=O)[O-])ccc21	nt	nt	i	i	nt
Cn1c(=O)c2sccc2n2c(CCCC(=O)NCc3ccccc3)nnc12	nt	nt	i	i	nt
CC(C)(C)c1ccc(NC(=O)N2CCCN(c3c(Cl)cncc3Cl)CC2)cc1	?	?	i	i	7.31µM
CC(C)NC(=O)N1CC(c2ccccc2)C(c2ccc(Cl)cc2)=N1 (stereo not drawn)	i	i	?	i	i
CCOC(=O)c1ccccc1NC(=O)N1CCC(N2CCN(Cc3ccccc3)C(=O)C2=O)CC1	nt	nt	?	i	nt
SMILES	ELG1 DNA repair	SW480 rereplic	KB-V1 MDR tox	KB-3-1 cytotox	MCF10A rerep
CN=C1S/C(=C\c2ccc(N3CCCC3)c(F)c2)C(=O)N1C	?	13µM	?	i	23µM
CCOc1ccc(CCNC(=O)COC(=O)c2sccc2C)cc1OCC	i	i	?	i	i
Nc1nnc(CC(c2ccccc2)c2ccccc2)s1	i	i	23µM	i	i
CCn1c(SCC(=O)N/N=C/c2c[nH]c3ccccc23)nnc1-c1ccc(C(C)(C)C)cc1	18µM	?	i	i	?
Cc1cccc(-n2ncc3c2CCCC3NC(=O)C2=CC(=O)CC(C)(C)O2)c1C (stereo not drawn)	?	i	?	?	i
CC(=O)NC(Cc1ccccc1)C(=O)N1CCN(C(=S)NCC(C)C)CC1 (stereo not drawn)	i	i	i	i	i
Cc1ccc(SCCc2cc[n+](CC(=O)c3ccccc3)cc2)cc1	?	i	i	i	i
N#CC1(NC(=O)Cn2ncc(Cl)c(Cl)c2=O)CCCCC1	5.8µM	i	i	?	4.47µM
COc1ccc(OCCCC(=O)Nc2cccc(C(C)=O)c2)cc1	18µM	i	i	i	i
N/C(=N\S(=O)(=O)c1cc(C(F)(F)F)cc(C(F)(F)F)c1)c1ccc(Cl)cc1	?	10.3µM	?	i	13µM
CCNC(=O)C1(C)CCCN(CCOc2ccc(Cl)cc2)C1 (stereo not drawn)	nt	nt	i	i	nt
CC(=O)Nc1cccc(C(=O)/C=C/c2ccc(N(C)C)cc2)c1	?	?	?	i	?
CCOc1ccccc1N(C)C(=O)c1cc2c(=O)n(CC)c3ccccc3c2s1	?	18.4µM	i	?	3.66µM
COc1cc(O)oc1C=Nc1ccc(C(=O)O)cc1	i	i	23.1µM	?	i
CC(=O)N1CC(C(=O)Nc2ccc3c(c2)OCO3)Oc2ccccc21 (stereo not drawn)	?	i	21µM	i	i
CCCNC(=O)C1(C)CCN(C(=O)COc2ccc(C(C)(C)C)cc2)C1 (stereo not drawn)	nt	nt	i	i	nt
Clc1ccc2c(c1)C(N1CCNCC1)Cc1ccccc1S2 (stereo not drawn)	?	?	20.6µM	?	?
O=C(NCc1ccccc1)c1cc(C2CCCN(C(=O)C3CCCCC3)C2)on1 (stereo not drawn)	nt	nt	i	i	nt
COc1cccc(OC)c1-c1nn2c(-c3cc(-c4ccccc4)n[nH]3)nnc2s1	?	9.2µM	?	?	15µM
O=c1c2c(n3cnnc3n1-c1ccccc1)-c1ccccc1CC21CCCC1	?	i	i	i	i
COc1c(C(=O)Nc2ccc(CN3CCOCC3)cc2)cc2ccccc2c1Br	?	?	?	i	?
CC(=O)Nc1ccc(S(=O)(=O)NC(C)C(=O)NCC(c2ccco2)N(C)C)cc1 (stereo not drawn)	i	i	i	i	i
CCOc1ccc(S(=O)(=O)Nc2cccc(C(=O)N3CCN(c4ccccn4)CC3)c2)cc1	nt	nt	?	i	nt
CCCn1nc(C(=O)Nc2ccc3c(c2)OCCO3)c2ccccc2c1=O	?	i	16.4µM	i	i
